Among the data in PubChem BioAssay AID696 (Sanford-Burnham Center for Chemical Genomics, 2007) are activation fold values, retold here.

Out of some 96,000 compounds screened, about 1,200 (1.2%) were called active. Many of the other results were omitted from the sample, so actives are more common in it than they were. Unmarked numbers belong to inactive results. Cut-off read from the data, not from the text of the source: active = activation fold above about 2; inactive = the rest.

In this assay the target is Alkaline phosphatase, placental type (Homo sapiens) (UniProt P05187). The assay is described as follows: PLAP enzyme activators, biochemical, luminescence, HTS (AID 696). As to conditions: purified PLAP enzyme, luminescent substrate read-out; at 20 µM; stronger effect = higher value.
Chain of Alkaline phosphatase, placental type (Homo sapiens) (P05187 whole entry, looked up): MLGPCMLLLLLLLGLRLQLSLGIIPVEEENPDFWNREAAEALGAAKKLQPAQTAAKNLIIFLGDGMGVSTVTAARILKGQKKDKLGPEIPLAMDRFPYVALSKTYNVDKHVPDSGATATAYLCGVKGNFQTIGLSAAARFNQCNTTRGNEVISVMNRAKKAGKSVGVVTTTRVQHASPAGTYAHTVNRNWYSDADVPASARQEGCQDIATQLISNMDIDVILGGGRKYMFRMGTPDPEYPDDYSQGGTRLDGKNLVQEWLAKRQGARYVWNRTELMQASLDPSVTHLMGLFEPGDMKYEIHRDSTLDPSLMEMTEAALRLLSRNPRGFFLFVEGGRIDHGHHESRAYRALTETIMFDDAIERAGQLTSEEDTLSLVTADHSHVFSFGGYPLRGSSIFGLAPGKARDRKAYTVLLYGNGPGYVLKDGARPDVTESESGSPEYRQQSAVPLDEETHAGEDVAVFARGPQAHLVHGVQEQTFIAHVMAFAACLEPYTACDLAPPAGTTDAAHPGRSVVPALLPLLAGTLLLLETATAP
`Cc1[nH]c(=O)c(C(=O)/C=C/c2ccccc2)c2c1CCCC2`: the activation fold was 1.2.

On to `CC/C(C)=N/Nc1nc2sc3c(c2c(=O)[nH]1)CC(C)(C)OC3`, for which the activation fold was 1.1.

On to `O=C1C(Cl)=C(N2CCOCC2)C(=O)N1c1ccccc1`, for which the activation fold is 1.

Turning to `CCOC(=O)c1[nH]c2ccc(OC)cc2c1NC(=O)N1CCOCC1`, the activation fold is 1.1. The value for `CN(C)C(CNC(=O)CCCOc1ccccc1)c1ccco1` (centres undefined) was 2 (active). With `CN(C(=O)CSc1nnc(N)s1)c1c(N)n(Cc2ccccc2)c(=O)[nH]c1=O`, the activation fold is 1.1. Consider `O=C(CN1C(=O)CC(c2ccccc2)=Nc2ccccc21)NC1CCCCC1`, for which the activation fold is 1.

As for `COCCn1c(C)cc(C2=NNC(=Nc3ccc(F)cc3)SC2)c1C`, the activation fold is 1.2. The value for `O=C(c1cccnc1NCc1ccccc1)N1CCOCC1` was 0.9; that for `O=C(CSc1nnc(-c2ccco2)o1)NCC(=O)c1ccccc1` was 1.2. Take `Nc1nc(SCc2ccccc2Cl)n[nH]1`: the activation fold is 1.5. Consider `O=C(NCc1ccco1)c1ccc(Cn2c(=O)c3sccc3n(Cc3ccc(F)cc3)c2=O)cc1`, for which the activation fold was 1.3. The value for `CCCCCCNCCn1cnc2c(N)ncnc21` was 0.9; that for `CCOc1nnc(C)c2c(C)n(-c3cccc(Cl)c3)nc12` was 2.1 (active).

Take `CC(=O)c1sc(NC(=O)c2ccc(C)cc2)nc1C`: the activation fold was 1.2.

In the case of `O=C(OCN1C(=O)c2ccccc2C1=O)/C(=C\c1ccco1)NC(=O)c1ccccc1`, the activation fold is 1.1. Take `CCCc1ccc(OCC(=O)NNC(=S)NC(=O)c2ccco2)cc1`: the activation fold is 1.2. Regarding `C=CCN(C(=O)Cn1ncc2c1-c1cc(C)ccc1OC2)c1ccccc1`, the activation fold is 1.2. For the molecule `CC(=O)NS(=O)(=O)c1ccc(NC(=S)NC(=O)C(C)(C)C)cc1`, the activation fold is 1.1. Consider `Cc1c(CCO)c(=O)[nH]n1C(=O)c1c(F)cccc1F`, for which the activation fold is 0.9. Consider `COc1ccc(C(=O)NCCc2ccc(S(N)(=O)=O)cc2)cc1OC`, for which the activation fold was 1. Regarding `C=CCNC(=S)NNc1ncnc2sc3c(c12)CC(C)(C)OC3`, the activation fold is 2.2 (active).

As to `O=C(/C=C/NNC(=O)c1cccc(Br)c1)c1ccccc1`, the activation fold was 2 (active). The value for `Cn1c(Cc2cccc3ccccc23)nnc1SCC(=O)N1CCN(c2cccc(Cl)c2)CC1` was 1.5.

`CCCCC(=O)N/N=C(\C)CC(=O)Nc1cc(Cl)ccc1OC`: the activation fold was 0.9. As for `COc1ccccc1NC1=NC2(CCCC2)N=C(N)N1`, the activation fold is 0.8. The value for `Cc1nn(C)cc1/C=C1\CCC/C(=C\c2cn(C)nc2C)C1=O` was 1.8; that for `Cc1c(C(=O)CN2CCOCC2)[nH]c2ccccc12` was 0.9.

Consider `Cc1cccc(N2C(=O)C3C(c4ccccc4)OC4(C(=O)c5ccccc5C4=O)C3C2=O)c1` (centres undefined), for which the activation fold was 1.2. On to `CCc1ccccc1NC(=O)CSc1nnc([C@@H](NC(=O)OC(C)(C)C)C(C)CC)o1` (some centres undefined), for which the activation fold is 2 (active). For `Oc1c(C(c2ccco2)N2CCC3(CC2)OCCO3)sc2ncnn12` (centres undefined), the activation fold was 1.7. As for `O=C(CCCOc1ccccc1)NCc1ccco1`, the activation fold is 1.1. For the molecule `CC1CC(c2ccccc2)n2nc(NC(=O)c3cccs3)nc2N1` (centres undefined), the activation fold was 2.1 (active). In the case of `COc1cc2c(cc1OC)C(C(=O)NCc1ccco1)C1c3ccccc3CCN1C2=O` (centres undefined), the activation fold is 1.2.

On to `Cc1cccc(N2C(=O)c3cccnc3C2=O)c1`, for which the activation fold was 1. Turning to `COc1ccc(C(C#N)N2N=C(C)CC2(C)C)cc1` (centres undefined), the activation fold was 0.9. For `COc1ccc(Cl)cc1NC(=O)CN(C)C(=O)CNC(=O)C12CC3CC(CC(C3)C1)C2`, the activation fold was 2 (active). As to `Cc1ccc(S(=O)(=O)C(C#N)c2nc3ccccc3nc2N2CCCC2)cc1C` (centres undefined), the activation fold is 1.4. For `CCCc1nnc(NC(=O)c2cccs2)s1`, the activation fold was 0.9. As to `CC(C)c1ccc(Nc2ncccc2C#N)cc1`, the activation fold is 0.9. As to `CCOC(=O)c1sc(NC(=O)CSc2nnc(-c3ccco3)o2)c(C(=O)OCC)c1C`, the activation fold is 1.

Turning to `Cc1ccccc1NC(=O)c1ccccc1NS(=O)(=O)c1cccc2cccnc12`, the activation fold was 1.3. The value for `CCOC(=O)N1CCN(C(=O)CSc2ccc(Cl)cc2)CC1` was 1.4; that for `COC(=O)C(C)n1cnc2c(nnn2-c2cccc(Cl)c2)c1=O` (centres undefined) was 0.9; that for `O=C(CSc1ncn[nH]1)Nc1ccnc2ccccc12` was 1.9.

Regarding `CCOc1ccc2nc(N3CCCN(C(=O)Nc4ccccc4C)CC3)c(C#N)cc2c1`, the activation fold is 2 (active). `O=S(=O)(NC1CCCCC1)c1ccc(F)c2ccccc12`: the activation fold is 0.7. With `Cc1[nH]n(-c2cccc(Cl)c2)c(=O)c1/C=N/n1c(C)nc2ccccc2c1=O`, the activation fold is 2.1 (active). As for `CCCCNc1ccc(C(=O)Nc2cccc(C)n2)cc1[N+](=O)[O-]`, the activation fold is 0.9. For the molecule `CC(C)(C)c1ccc(C(=O)CSc2ncn[nH]2)cc1`, the activation fold is 1.5. Turning to `O=C(Nc1ccccc1)c1cccnc1Nc1ccccc1`, the activation fold is 0.8. Regarding `O=C(COc1ccc(Br)cc1F)NC1CCN(Cc2ccccc2)CC1`, the activation fold is 1.7.

For the molecule `Cc1occc1C(=O)NNC(=S)NCC(C)C`, the activation fold is 2.3 (active).

For the molecule `COc1ccccc1OCc1nc2ccccc2s1`, the activation fold is 1. For `Cc1sc(NC(=S)NC(=O)c2cccs2)nc1-c1ccc(CC(C)C)cc1`, the activation fold is 1.5.

For `COc1ccc(C(=O)c2c(C)oc3cc([N+](=O)[O-])c(O)c([N+](=O)[O-])c23)cc1`, the activation fold was 0.9. Turning to `Cc1ccc(/C=N\n2c(-c3ccccc3)n[nH]c2=S)s1`, the activation fold was 1.3. With `O=C(CCCC(=O)N(CC(=O)NC1CCCC1)Cc1ccccc1Cl)Nc1ccccn1`, the activation fold is 2 (active). In the case of `Cc1ccc(F)c(NC(=O)CCc2ccccc2)c1`, the activation fold is 0.9.

Regarding `Cc1c(C(=O)N2CCOCC2)[nH]c2ccc(OCc3ccccc3)cc12`, the activation fold was 2 (active). The value for `Cn1c(SCC(=O)NC2CCCCC2)nnc1-c1cc2ccccc2o1` was 1.1; that for `CCOc1ccccc1NC(=O)Nc1cc(OC)ccc1OC` was 0.8; that for `COc1ccc(Cl)cc1C(=O)NCc1cn(C)nc1C` was 1.1. Regarding `Cc1ccc(-n2nc(N)c3c(=O)oc(N(C)C)nc32)cc1`, the activation fold is 1.1.
